From ChEMBL document CHEMBL5606458, “ASAP - ZIKV NS2B-NS3 protease fluorescence single point” (2024) come the findings set out here.

About 160 (5.9%) of roughly 2,700 compounds showed an effect of 50% or more. For the sample, strong results were picked, then their nearest neighbours and some compounds at random.

In this assay the target is Nonstructural protein 3 (Zika virus) (UniProt A0A024AXB9).
Chain of Nonstructural protein 3 (Zika virus) (A0A024AXB9 as listed by the source): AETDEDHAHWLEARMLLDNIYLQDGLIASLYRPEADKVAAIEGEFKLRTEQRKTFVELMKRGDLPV

Take `N#C[C@H]1CCCN(Cc2c[nH]c3ccccc23)C1`: the inhibition (commonly the relative decrease from the control value, in per cent) was 3.62% (PRVABC59, Concentration 49.5 uM, Number of replicates 2.0, Standard deviation 3.0443309311516127 %); 5.66% (PRVABC59, Concentration 99.01 uM, Number of replicates 2.0, Standard deviation 5.606340240027709 %); 8.81% (PRVABC59, Concentration 198.0 uM, Number of replicates 2.0, Standard deviation 2.4427254668079588 %).
As to `C[C@@H](Cc1c[nH]c2ccccc12)N1CC[C@H](c2c[nH]c3ccccc23)C1`, the inhibition was found to be 29.4% (PRVABC59, Concentration 49.5 uM, Number of replicates 2.0, Standard deviation 2.440376707234144 %); 46% (PRVABC59, Concentration 99.01 uM, Number of replicates 2.0, Standard deviation 1.7661943697547304 %); 60.4% (PRVABC59, Concentration 198.0 uM, Number of replicates 2.0, Standard deviation 0.6921254310022592 %).
For the compound `O=C1NCc2ccccc2C12CCN(CCn1cc(-c3ccccc3)cn1)CC2`, the inhibition by setting is: (PRVABC59, Concentration 49.5 uM, Number of replicates 2.0, Standard deviation 2.8974171324862783 %) -1.24%; (PRVABC59, Concentration 99.01 uM, Number of replicates 2.0, Standard deviation 3.3976160570541145 %) 2.72%; (PRVABC59, Concentration 198.0 uM, Number of replicates 2.0, Standard deviation 1.9883423160607387 %) 8.7%.
On to `CCn1ccnc(N2CC[C@H](c3ccncc3)C2)c1=O`, for which the inhibition reads like this: (PRVABC59, Concentration 50.0 uM, Number of replicates 2.0, Standard deviation 13.086126440978003 %) 15.5%; (PRVABC59, Concentration 100.0 uM, Number of replicates 2.0, Standard deviation 1.9353273126054316 %) 11.2%; (PRVABC59, Concentration 200.0 uM, Number of replicates 2.0, Standard deviation 4.176368308171179 %) 19%.
Regarding `Cc1nc([C@H]2CCCNC2)[nH]c1C(=O)Nc1ccccn1`, the inhibition reads like this: (PRVABC59, Concentration 49.5 uM, Number of replicates 2.0, Standard deviation 0.17090445918731104 %) 8.49%; (PRVABC59, Concentration 99.01 uM, Number of replicates 2.0, Standard deviation 0.26430592158490923 %) 17.8%; (PRVABC59, Concentration 198.0 uM, Number of replicates 2.0, Standard deviation 0.13314627771815937 %) 30.2%.
Take `c1ccc2c([C@H]3CCN(CC4CCOCC4)C3)c[nH]c2c1`: the inhibition runs as follows: (PRVABC59, Concentration 49.5 uM, Number of replicates 2.0, Standard deviation 2.5997737280788282 %) 6.89%; (PRVABC59, Concentration 99.01 uM, Number of replicates 2.0, Standard deviation 3.698865419379611 %) 11.8%; (PRVABC59, Concentration 198.0 uM, Number of replicates 2.0, Standard deviation 1.139250220086327 %) 22.2%.
`c1cc(CN2CCC(c3c[nH]c4cccnc34)CC2)c2cn[nH]c2c1`: the inhibition is, setting by setting: (PRVABC59, Concentration 49.5 uM, Number of replicates 2.0, Standard deviation 0.9568639478402843 %) 4.4%; (PRVABC59, Concentration 99.01 uM, Number of replicates 2.0, Standard deviation 0.8012763277514082 %) 10%; (PRVABC59, Concentration 198.0 uM, Number of replicates 2.0, Standard deviation 3.635563550314553 %) 17.8%.
As for `CCn1ccnc(N2CCC(c3c[nH]c4ccccc34)CC2)c1=O`, the inhibition amounted to 13.2% (PRVABC59, Concentration 49.5 uM, Number of replicates 2.0, Standard deviation 0.010362729937070537 %); 22.1% (PRVABC59, Concentration 99.01 uM, Number of replicates 2.0, Standard deviation 0.987094027815814 %); 8.34% (PRVABC59, Concentration 198.0 uM, Number of replicates 2.0, Standard deviation 0.3108960594532158 %).
Regarding `c1ccc2c(CN3CCC(c4c[nH]c5cccnc45)CC3)n[nH]c2c1`, the inhibition (PRVABC59, Concentration 49.5 uM, Number of replicates 2.0, Standard deviation 0.6456276790258886 %) was determined as 55.4%; the inhibition (PRVABC59, Concentration 99.01 uM, Number of replicates 2.0, Standard deviation 0.2001199802254866 %) is 70.2%; the inhibition (PRVABC59, Concentration 198.0 uM, Number of replicates 2.0, Standard deviation 0.3311541950710681 %) came out at 79.4%.
As for `CCn1ccc2cc(CN3CCC(c4c[nH]c5cccnc45)CC3)ccc21`, the inhibition worked out at 3.93% (PRVABC59, Concentration 49.5 uM, Number of replicates 2.0, Standard deviation 2.8809639300582925 %); 15.6% (PRVABC59, Concentration 99.01 uM, Number of replicates 2.0, Standard deviation 1.8463057507050853 %); 34.4% (PRVABC59, Concentration 198.0 uM, Number of replicates 2.0, Standard deviation 0.9205600012321524 %).
As for `c1ccc2c(CN3CC[C@H](c4c[nH]c5ccccc45)C3)c[nH]c2c1`, the inhibition by setting is: (PRVABC59, Concentration 50.0 uM, Number of replicates 2.0, Standard deviation 0.9766631885715499 %) 20.3%; (PRVABC59, Concentration 100.0 uM, Number of replicates 2.0, Standard deviation 0.28966551174652017 %) 37.5%; (PRVABC59, Concentration 200.0 uM, Number of replicates 2.0, Standard deviation 1.348359280162217 %) 55.9%.
As for `c1cnc2c(CN3CCC(c4c[nH]c5cccnc45)CC3)c[nH]c2c1`, the inhibition reads like this: (PRVABC59, Concentration 49.5 uM, Number of replicates 2.0, Standard deviation 0.7260748860651783 %) 51.4%; (PRVABC59, Concentration 99.01 uM, Number of replicates 2.0, Standard deviation 0.6197542344872328 %) 66.3%; (PRVABC59, Concentration 198.0 uM, Number of replicates 2.0, Standard deviation 0.45379950118904117 %) 74.9%.
`c1ccc2c(CN3CCC[C@H](c4c[nH]c5ccccc45)C3)c[nH]c2c1`: the inhibition by setting is: (PRVABC59, Concentration 50.0 uM, Number of replicates 2.0, Standard deviation 1.0176784784936235 %) 17.6%; (PRVABC59, Concentration 100.0 uM, Number of replicates 2.0, Standard deviation 1.399627381040445 %) 30%; (PRVABC59, Concentration 200.0 uM, Number of replicates 2.0, Standard deviation 0.26403213565698247 %) 45.3%.
As to `c1cc(CN2CCC(c3c[nH]c4cccnc34)CC2)c2[nH]ncc2c1`, the inhibition runs as follows: (PRVABC59, Concentration 49.5 uM, Number of replicates 2.0, Standard deviation 1.1670691631522456 %) 7.96%; (PRVABC59, Concentration 99.01 uM, Number of replicates 2.0, Standard deviation 0.8238130905871536 %) 15.7%; (PRVABC59, Concentration 198.0 uM, Number of replicates 2.0, Standard deviation 0.8191324301789277 %) 25.9%.
